Assay outcomes: PubChem, National Center for Advancing Translational Sciences (NCATS)
Only some compounds are listed: those with a hit (about 3.8% of all), similar ones and a draw of the others.
ATXN2 expr inh: reduces ATXN2 reporter expression in HEK-293 cells | Potency, µM (top dose mostly 57 µM), for inactives: at the highest dose activity change, negative = inhibition, hits mostly inhibitors | AID 1745845 | HEK-293 ATXN2-luciferase reporter, luminescence, 24 h | hit rate 0.72% among 360,000; further: on the % scale 0 is the no-effect control and ±100 the full control effect; nearly all actives have a fitted effect of over 55% in size
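qHTS (up to 57 uM final) was run with 24 h compound exposure of reporter cells at 37 °C. Each well was multiplexed: SteadyGlo luminescence measured ATXN2-luciferase expression after a fluorogenic Gly-Phe-AFC viability readout (25 uM final).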
HT1080-NT tox: kills 2HG-producing HT-1080-NT fibrosarcoma cells; HT-1080-NT fibrosarcoma viability, CellTiter-Glo ATP luminescence, 48 h; Potency, µM (series often up to 46.1 µM), without a hit: top-dose activity, negative = less viability, hits mostly cytotoxic; hit rate 1.6% among 360,000; AID 686970;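 further: NT is the 2HG producing partner of a matched IDH1 knockdown line; 0% = DMSO-treated cells and -100% = media-only wells without cells; nearly all actives have a fitted effect of over 55% in size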
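750 cells/well, RPMI + 5% FBS; 2 h settle, compound pin-transfer, 48 h at 37 degrees C. CellTiter-Glo 10 min RT, luminescence. Normalized to DMSO and media-only wells.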
S2 tox: reduces viability in counter-screen for ATXN expression inhibitors. AID 651635. S2 cells (HEK-293 line with an ATXN2-luciferase reporter) viability, CellTiter-Fluor protease fluorescence, 24 h. hit rate 0.49% among 400,000. Potency, µM (top dose mostly 56.7 µM), most hits filed as cytotoxic; further: nearly all actives have a fitted effect of over 40% in size
HT1080 IDH1KD tx: toxicity to HT-1080 IDH1 knockdown cells (counter line); AID 686971; HT-1080 IDH1 knockdown viability, ATP luminescence, 48 h; Potency, µM (titrated, usually from 46.1 µM), for inactives: top-dose activity, negative = toxicity, actives largely listed as cytotoxic; hit rate 2% among 360,000;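 further: 0% = DMSO wells and -100% = cell-free medium wells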
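HT-1080-IDH1KD cells (IDH1 knocked down), 750/well in RPMI with 5% FBS, treated with compound 48 h at 37 degrees C. Viability by CellTiter-Glo luminescence, normalised to DMSO and no-cell wells; concentration-response curves classed.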
TGFb SMAD3 inh: blocks TGF-b signaling; HepG2 CAGA-GFP TGF-b/SMAD3 reporter, GFP fluorescence, 18 h; TGF-beta stimulated, 500 pg/mL final; Potency, µM (titrated, usually from 46.1 µM), for the others: at the top dose activity, negative = inhibition, hits mostly inhibitors; hit rate 1.2% among 410,000; AID 588855; further: on the % scale 0 is the no-effect control and ±100 the full control effect; nearly all actives have a fitted effect of over 65% in size
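Inhibition was scored as loss of TGF-beta-induced (500 pg/mL final, 18 hours, 37 degrees C) GFP in HEPG2 cells carrying a CAGA-GFP reporter, in DMEM with 1% FBS. Well GFP was summed per cell; Activity was normalised to unstimulated and stimulated DMSO wells, then concentration-response fitting.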
HepG2 tox: HepG2 cytotoxicity, counter-screen for TGF-b inhibitors; HepG2 CAGA-GFP viability, ATP luminescence, 18 h; Potency, µM (titrated, usually from 46.1 µM), for the others: at the top dose activity change, negative = cytotoxicity, actives largely listed as cytotoxic; hit rate 0.76% among 410,000; AID 588856
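CellTiter-Glo luminescence gave cytotoxicity after 18 hours at 37 degrees C. The cells were HepG2 CAGA-GFP in 1% FBS DMEM, stimulated with 500 pg/mL TGF-beta after compound addition. %Activity was normalised to no-cell wells (complete cell-killing) and DMSO (no toxicity), and curves were fitted and classified.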
* marks the source's active call; other numbers are inactive results; i = inactive; ? = inconclusive; nt = no result given; ! = a repeat was not active; [ ] = remark or other dose. The call rests on the fitted dose curve; in most records, active means well fitted curve in the direction sought with a large enough effect; inconclusive means small, poorly fitted or top-dose-only effect, or another doubt; inactive means no such curve, though single readings can be large; an effect the other way counts as inactive or inconclusive. Potency means the concentration at half of the fitted maximal effect.

SMILES | ATXN2 expr inh | HT1080-NT tox | S2 tox | HT1080 IDH1KD tx | TGFb SMAD3 inh | HepG2 tox
COc1cccc(CNc2nc3cc(-c4ccc(F)cc4)sc3c(=O)n2C)c1OC | -6% | -13% | i | ? | -2% | -26%
COc1ccc(C(=O)Nc2ccc3[nH]ccc3c2)cc1 | ? | 18µM* | i | 21µM* | -9% | -33%
CCOc1ccccc1NC(=O)/C=C/C(N)=O | ? | ? | nt | 2.8µM* | ? | -38%
CC(=O)NC(C)c1cc(Cl)c2cccnc2c1O (stereo unspecified) | 7.9µM* | nt | 6.3µM* | nt | 7.1µM* | 8.9µM*
Cc1ccc(NN2C(=O)C=C(c3ccc(Cl)cc3)C2=O)cc1 | 25µM* | ? | nt | ? | ? | -54%
CCCCCCc1cc2cc(S(=O)(=O)c3ccc(Cl)cc3)c(=O)oc2cc1O | ? | 0% | nt | 2% | 11µM* | -59%
COc1ccccc1NC(=O)Cn1c(=O)n(-c2ccc(C)cc2)c(=O)c2c1cnn2C | 0% | nt | i | nt | -1% | -6%
CCOC(=O)c1c(-c2cccs2)csc1NC(=O)CN1CC(C)OC(C)C1 (stereo unspecified) | -10% | ? | i | ? | ? | 20µM*
O=C(CNc1cccc([N+](=O)[O-])c1)N/N=C/c1ccc([N+](=O)[O-])o1 | ? | ? | i | ? | 7.1µM* | -57%
COc1cccc(NC(=S)N(CCCN2CCCC2)Cc2cccn2Cc2ccc(Cl)cc2)c1 | ? | 21µM* | ? | 18µM* | ? | -178%
COc1cccc(Nc2nc(NCCO)c3ccccc3n2)c1 | -12% | ? | i | ? | 13µM* | -36%
CSc1ccc(C2C(C#N)=C(N)Oc3cc4c(cc32)OCO4)cc1 (stereo unspecified) | -37% | 18µM* | i | ? | 13µM* | -39%
Cc1cc(C)c2nc(NCCCNC(=S)NCCCN(C)C)c(C#N)cc2c1 | ? | ? | nt | ? | ? | -132%
Cc1cnc(NC(=O)c2ccc3c(c2)OCCO3)s1 | 2.2µM* | 7.3µM* | ? | 7.3µM* | -11% | -47%
Cc1cc(Nc2cccc(Br)c2)n2c(nc3ccccc32)c1C#N | -5% | nt | i | nt | ? | -26%
CC1=Nc2cc(C(=O)NCC3CCCO3)ccc2Sc2ccc(Br)cc21 (stereo unspecified) | nt | 10µM* | ? | 16µM* | ? | -14%
NNC(=O)c1cc(-c2cccs2)nc2ccccc12 | nt | -8% | i | ? | 10% | -15%
Nc1ccc(C(=O)OCC(=O)N2c3ccccc3Sc3ccccc32)cc1[N+](=O)[O-] | 17% | -3% | i | -13% | ? | -31%
Cc1ccc(Cc2c(-c3ccc(Br)cc3)nc3cc(C)ccn23)cc1 | 54% | 20% | ? | 16% | 13% | 1%
COc1ccc(CCNC(=O)CSc2nc(-c3ccc(F)cc3)cc(C(F)(F)F)n2)cc1OC | -3% | nt | i | nt | 12% | -5%
CCOC(=O)c1c(CN2CCNCC2)nc2ccc(Cl)cc2c1-c1ccccc1 | ? | -16% | ? | ? | 16µM* | -116%
NS(=O)(=O)c1cccc(NC(=O)CSc2nn(-c3ccccc3)c(=S)s2)c1 | 3% | -17% | i | -18% | -9% | -8%
CC(NC(=O)/C(C#N)=C/c1ccc(Cl)c([N+](=O)[O-])c1)c1ccccc1 (stereo unspecified) | nt | ? | 22µM* | ? | ? | -112%
O=C(N/N=C/c1ccc([N+](=O)[O-])o1)c1ccccc1-n1cccc1 | ? | ? | ? | ? | 10µM* | -62%
C#CC(=O)N(c1ccc(OC)cc1OC)C(C(=O)NC1CCCC1)c1cccs1 (stereo unspecified) | 1.8µM* | 0.92µM* | nt | ? | ? | -52%
SMILES | ATXN2 expr inh | HT1080-NT tox | S2 tox | HT1080 IDH1KD tx | TGFb SMAD3 inh | HepG2 tox
O=C1c2cccc3cccc(c23)C(=O)N1CC1CCN(CC(O)COc2ccc3ccccc3c2)CC1 (stereo unspecified) | ? | 18µM* | i | 15µM* | ? | 16µM*
O=C(C[C@H]1C/C=C\C[C@@H](Cc2ccc(F)cc2)C(=O)O[C@H](c2ccccc2)CNC1=O)N[C@@H](CO)Cc1ccccc1 | 11% | -10% | i | 10% | -5% | 0%
CCOc1ccc(C(=O)N/N=C/c2cccc3cccnc23)cc1 | ? | ? | i | ? | ? | -27%
CCCN(CCC)CC(O)Cn1cc(/C=C/C(=O)c2ccc(Br)cc2)c2ccccc21 (stereo unspecified) | -2% | nt | nt | nt | 8% | -35%
CCC(C)NC(=O)Nc1ccc(Br)cc1 (stereo unspecified) | 1% | -2% | i | 3% | -15% | -15%
COc1ccc(NC(=O)C(=O)NCC2CCCN2S(=O)(=O)c2ccc(C)cc2)cc1 (stereo unspecified) | -19% | 0.21µM* | ? | 0.052µM* | ? | -12%
CCCCNc1c(-c2cccc(SC(C)CC)c2)nc2ccc(Cl)cn12 (stereo unspecified) | 0% | 0% | i | -13% | ? | -20%
O=[N+]([O-])c1ccc2c(c1)C=C/C2=C\c1ccc(C=S)cc1 | nt | nt | nt | nt | -1% | -2%
C#CCOCCOCCOCCNc1nc(N2CCN(C(=O)CCCCCCCCCCNC(=O)[C@H]([C@@H](C)CC)n3cc(CCCCCN)nn3)CC2)nc(N2CCN(C(=O)CCCCCCCCCCNC(=O)[C@@H]([C@H](C)O)n3cc(C)nn3)CC2)n1 | 16µM* | ? | 16µM* | ? | ? | -102%
COc1ccc(CCCNC(=O)C2Cc3c(-c4cccc(C(C)=O)c4)ccnc3O2)cc1 (stereo unspecified) | -20% | ? | ? | ? | ? | -1%
CCc1c(C)nc2ncnn2c1NCCc1ccc(OC)c(OC)c1 | -2% | -6% | i | -16% | ? | 0%
CCOc1ccccc1NC(=O)c1ccc(C(=O)Nc2ccccc2OCC)cc1 | 10% | nt | i | nt | 32% | 4%
COc1ccc(Nc2nc(N3CCCC3)c3ccccc3n2)cc1 | 28µM* | 2% | ? | -15% | ? | -83%
CCN(CC)C1CCCCC1NS(=O)(=O)c1ccc(Cl)cc1 (stereo unspecified) | -10% | 11% | i | 1% | 0% | -5%
CC(C)(CN1CCNCC1)NS(=O)(=O)c1ccc(Cl)cc1 | ? | -4%[9.24 µM] | i | ? | ? | 25µM*
Cc1ccc([N+](=O)[O-])cc1NC(=O)c1ccc2c(c1)OCO2 | nt | 14% | i | 1% | -13% | 1%
COc1cc(NS(=O)(=O)c2ccc(OC)c(C)c2C)c(OC)cc1Cl | ? | 2.3µM* | i | 2.3µM* | ? | -15%
O=[N+]([O-])c1ccc(O)c(/C=N/Nc2ncnc3c2cnn3-c2ccccc2)c1 | 2.8µM* | ? | ? | ? | ? | -78%
CCC(=O)N1CCc2cc(S(=O)(=O)NC(CC(C)C)C(=O)NCc3ccc(C)cc3)ccc21 (stereo unspecified) | -9% | nt | i | nt | 7% | -4%
